In the library only some 2.4% were active in any assay of this set; here they are far more common.
M1 ag – agonists of human M1 muscarinic receptor | CHO-K1 hM1, Fluo-8 calcium fluorescence, agonist mode; 0% DMSO, 100% acetylcholine EC100 | P11229 | activation, % at 3 µM | hit rate 0.33% among 360,000;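 active = activation above the run's mean compound activation plus 3 SD, cut at about 16% in these data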;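 note: peak over basal fluorescence ratio within a 140 s kinetic read after compound addition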
Target sequence (P11229 whole entry, looked up): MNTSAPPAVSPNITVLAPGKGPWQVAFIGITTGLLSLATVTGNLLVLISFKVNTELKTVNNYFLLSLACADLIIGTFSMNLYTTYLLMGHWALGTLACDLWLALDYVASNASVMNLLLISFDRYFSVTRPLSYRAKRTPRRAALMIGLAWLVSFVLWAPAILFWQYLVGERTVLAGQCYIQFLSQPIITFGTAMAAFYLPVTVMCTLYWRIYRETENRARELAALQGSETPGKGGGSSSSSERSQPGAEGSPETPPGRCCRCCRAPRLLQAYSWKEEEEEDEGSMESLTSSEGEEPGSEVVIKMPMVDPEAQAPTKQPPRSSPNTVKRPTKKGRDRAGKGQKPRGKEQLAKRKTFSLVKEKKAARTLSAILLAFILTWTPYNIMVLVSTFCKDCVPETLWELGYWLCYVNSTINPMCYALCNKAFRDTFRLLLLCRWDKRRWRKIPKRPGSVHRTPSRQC
CHRM1 PAM – human CHRM1 positive allosteric modulation | P11229 | CHO-K1 hM1, Fluo-8 calcium fluorescence, ACh EC20; 0% = ACh EC20, 100% = maximal ACh | activation, % at 3 µM | hit rate 0.088% among 360,000 | AID 588819; in the data active = activation above about 19%, passing the limit was not always enough
CHO-K1 Ca antag – counter-screen for M1 antagonists: effect in parental CHO-K1 cells. AID 602250. hit rate 0.6% among 360,000. ATP-induced calcium, Fluo-8 fluorescence. inhibition, % at 3 µM;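 active = inhibition above a per-plate cutoff, the plate's mean sample inhibition plus 3 SD, cut at about 24% in these data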;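 note: 0% = DMSO plus EC80 ATP and 100% = DMSO alone without ATP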
M1 PAM parental – M1 PAM counterscreen hit in parental CHO-K1 cells. ATP EC20, Fluo-8 calcium fluorescence; 0% at ATP EC20, 100% at ATP max. activation, % at 3 µM. hit rate 0.02% among 360,000;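 active = activation above the run cutoff, the mean activation of all test compounds plus 3 SD, cut at about 40% in these data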;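 note: peak over basal fluorescence ratio in a 140 s read after ATP addition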
M1 ag parental – counter-screen for M1 agonists: effect in parental CHO-K1 cells; activation, % at 3 µM; hit rate 0.48% among 360,000; Fluo-8 calcium fluorescence; scaled to maximal ATP response, vehicle zero; in the data active = activation above about 15%;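 note: untransfected CHO-K1 host cells lacking M1 receptor as counterscreen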
CHRM1 antagonist – antagonists of human M1 muscarinic receptor; hit rate 1.3% among 360,000; P11229; inhibition, % at 3 µM; CHO-K1 hM1, Fluo-8 calcium fluorescence, ACh EC80 antagonist;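 active = percent inhibition above its own plate's cutoff, namely the mean of that plate's compound wells plus 3 SD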;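 note: peak over basal fluorescence ratio during 140 s after agonist addition; 0% = ACh EC80 plus DMSO and 100% = DMSO alone without agonist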
The depositor's hits bear a star.

SMILES | M1 ag | CHRM1 PAM | CHO-K1 Ca antag | M1 PAM parental | M1 ag parental | CHRM1 antagonist
CC(=O)c1c(C)[nH]c(C(=O)OCC(=O)Nc2ccc(Cl)cc2[N+](=O)[O-])c1C | -1.1 | -12.5 | 37.2* | -8.3 | 13.3 | 33.5*
COc1ccc(CN2CCC(C(=O)c3cccc(Cl)c3)CC2)cc1 | -8.2 | 3.5 | -8.0 | 8.8 | 0.6 | -8.9
COc1cc2c(cc1Cl)/C(=C\CCN(C)C)c1ccccc1S2 | -4.0 | -17.2 | -7.4 | 24.1 | 3.5 | 66.1*
Cc1onc(-c2ccccc2)c1C(=O)NNC(=S)NC(=O)c1ccc2c(c1)OCO2 | 52.0* | -14.2 | 0.5 | -13.2 | 55.0* | 19.1
CC1CCN(C(=O)CN2C(=O)c3ccccc3S2(=O)=O)CC1 | -0.7 | -4.0 | 2.5 | -2.6 | 0.2 | -18.7
CC1Sc2ccc(S(=O)(=O)CCC(=O)N3CCN(c4cccc(Cl)c4)CC3)cc2NC1=O (stereo unspecified) | 2.7 | -16.3 | 19.6 | -22.4 | 14.6 | 45.7*
CCOC(=O)C1(C)CCCCN1C(=O)c1cccnc1 (stereo unspecified) | 2.9 | 27.2* | -7.6 | 6.5 | 0.8 | -32.8
CN(C)CCNC(=O)Nc1ccc(F)cc1F | -1.3 | 11.4 | -11.2 | 4.2 | 0.2 | -7.4
CC(=O)c1c(C)oc2ccc(NS(=O)(=O)c3ccc(F)cc3C)cc12 | 5.2 | -16.9 | 14.0 | -9.9 | 8.1 | 28.4*
COC(=O)Cc1[nH]nc2c1C(C1C=CCCC1)C(C#N)=C(N)O2 (stereo unspecified) | -4.7 | 1.0 | 5.5 | 7.7 | 0.1 | 2.8
CC(C)CC1CCCCC1OC(=O)C[N+]1(C)CCCCC1 (stereo unspecified) | -14.2 | -35.6 | -11.4 | 16.2 | -0.1 | 95.5*
COc1ccc(C)cc1NC(=O)CNc1ccccc1CN(C)C1CCCCC1 | -8.0 | -26.1 | 5.4 | 8.8 | -0.2 | 50.8*
O=C(O)c1ccc(CSc2nc3ccc(NC(=O)c4ccccc4C(=O)O)cc3s2)cc1 | -6.2 | 1.3 | -2.4 | 1.2 | 1.2 | -8.7
COc1cc(NC(=O)c2ccc(-c3cccc([N+](=O)[O-])c3)o2)ccc1NC(=O)C(C)C | -2.3 | -0.6 | -14.1 | -2.1 | 3.3 | -4.0
CC(C)n1nc(C(=O)Nc2ccc3c(c2)OCO3)c2ccccc2c1=O | -3.2 | -0.7 | -29.4 | 35.0 | 0.3 | 0.1
O=C(c1cc(-c2ccccc2)nc2ccccc12)N1N=C(C(F)F)CC1(O)C(F)F (stereo unspecified) | 7.2 | 22.0* | -1.7 | 17.0 | 1.6 | -1.9
COCCNC(=O)c1ccccc1NC(=O)C1COc2ccccc2O1 (stereo unspecified) | -2.7 | 4.6 | 14.2 | -8.6 | 1.7 | -3.4
CC(C)CN(C(=O)c1ccc(=O)n(C)n1)c1nc2ccccc2s1 | -0.4 | 8.6 | 23.7* | -7.2 | -0.3 | 5.0
Cc1ccc(S(=O)(=O)N2CCN(CCc3ccncc3)CC2)cc1 | -1.6 | 15.6 | -13.1 | 13.8 | 0.4 | -24.3
CCn1nc(C)c(CN2CCCC(C(=O)c3cccc(OC(C)C)c3)C2)c1C (stereo unspecified) | -10.8 | -30.9 | -1.9 | 9.7 | 5.7 | 95.3*
O=C(O)C(c1ccccc1)N1C(=O)c2ccccc2C1=O (stereo unspecified) | 0.8 | 23.7 | -3.7 | 7.1 | -0.2 | -30.3
CC(/C=N/n1cnnc1)=C\c1ccccc1 | 8.7 | 7.6 | -3.1 | 18.2 | 2.1 | -13.1
CCOC(=O)C1=C[C@@H](CC)N(S(=O)(=O)c2ccc(C)cc2)[C@H]1c1ccccc1 | -6.2 | -16.1 | 11.2 | 6.7 | 0.0 | 24.0
O=C(NCc1cccc(Cl)c1)c1ccc2c(c1)SC1=NS(=O)(=O)CCN12 | -8.4 | 5.0 | -7.2 | 12.7 | 0.8 | -4.9
COc1ccc(C2/C=C\CN(C(=O)C3CCCC3)CC(=O)N2Cc2ccc(F)cc2)cc1 (stereo unspecified) | 4.0 | 31.6* | -13.4 | 6.7 | -0.3 | -22.4
SMILES | M1 ag | CHRM1 PAM | CHO-K1 Ca antag | M1 PAM parental | M1 ag parental | CHRM1 antagonist
Cc1cccc(-n2nnnc2SCn2nnc3ccccc3c2=O)c1 | -1.6 | -8.3 | 26.7* | -6.0 | 2.1 | 10.0
COc1ccc(C(=O)Nc2ccc(Cl)c(S(=O)(=O)N3CCOCC3)c2)cc1 | 6.4 | -15.2 | -5.9 | 1.8 | 17.3* | 7.6
COc1ccc(S(=O)(=O)N(C)CC(=O)Nc2c(F)cccc2F)cc1 | -3.7 | 0.2 | -5.8 | 7.9 | -0.5 | -9.5
O=C(NC1CCCc2ccccc21)C1CCCC1 (stereo unspecified) | -9.7 | 9.7 | 10.3 | 8.5 | 0.7 | -9.7
CCCCN(C(=O)c1cc(S(=O)(=O)N2CCCCCC2)ccc1OC)c1c(N)n(CCC)c(=O)[nH]c1=O | 7.1 | 15.6 | 24.8* | -36.9 | -0.2 | -6.0
COc1ccc(CN2C(=O)/C(=C/c3ccncc3)SC2=S)cc1 | 4.2 | 23.7* | -1.4 | 17.5 | 3.0 | -9.5
O=C(O)[C@@H](c1ccccc1)N1Cc2ccccc2C1=O | 1.7 | 14.1 | 30.3* | -10.1 | -0.1 | -14.7
CN1CCC(Oc2ccc(Sc3ccccc3)cc2)CC1 | 12.4 | -0.8 | -6.1 | 11.5 | 2.4 | 10.8
COc1ccc(/C=C2\CN(Cc3ccccc3)C/C(=C\c3ccc(OC)cc3OC)C2=O)c(OC)c1 | 0.3 | -7.4 | 8.7 | 4.1 | 3.9 | 29.2*
COc1ccc(C(=O)N2CCN(S(=O)(=O)c3ccc(Cl)cc3)CC2)cc1OC | -4.7 | 8.3 | -7.3 | 20.1 | 1.7 | -6.8
CC(=O)c1cnc(Nc2ccccc2)s1 | -3.6 | 9.0 | -5.1 | 19.8 | 0.5 | -1.2
O=C(CCCn1c(SCc2ccccc2F)nc2ccccc2c1=O)NCC1CCCO1 (stereo unspecified) | -6.6 | 5.8 | -8.6 | 21.5 | 16.6* | -1.0
CCOC(=O)c1ccc(NC(=O)c2nc(S(=O)(=O)Cc3ccccc3)ncc2Cl)cc1 | -3.2 | -3.3 | 16.2 | -3.9 | -0.6 | 8.8
N#Cc1ccsc1NC(=O)c1ccc(Cl)c([N+](=O)[O-])c1 | 8.0 | -9.3 | 13.3 | -10.2 | 18.6* | 26.0
COC(=O)CCN(C(=O)c1ccc(N2CCCC2)c([N+](=O)[O-])c1)c1ccccn1 | -2.9 | 4.1 | -18.2 | 21.4 | 1.1 | -4.1
O=C(NCC1CCCO1)Nc1ccc(Cl)cc1 (stereo unspecified) | -3.2 | 7.9 | -3.4 | 18.5 | 1.0 | -11.8
N#CC1=C(N)OC2=C(C(=O)CCC2)C1c1ccc2c(c1)OCO2 (stereo unspecified) | -8.6 | -3.0 | 1.9 | 13.2 | 0.2 | 3.7

Screening results (PubChem BioAssay)
